Values joined by “and” are separate entries in the source; they are usually repeats but may differ in a detail not shown here. Equal entries are not always repeated. Hit rate of the full screen: of about 5,500 compounds, about 2,000 (36%) were called active. Another 18% or so got no clear call; they are omitted. No stated cut-off is given here; in the data, active means normalized growth mostly below about 0.91 (no sharp cut-off); inconclusive means no clear call, values can overlap the other calls; inactive means mostly above about 0.92. This is one part of the list.
Assay: chemical genetic growth profiling, strain panel (AID 1159580);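 further: tested at 20 µM; growth read once vehicle control cultures reached saturation at 30 °C; 1 = growth at the plate median or of vehicle wells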
Settings: growth OD

Measured: normalized growth

Nc1c2c(nc3ccccc13)CCCC2
inactive: S. cerevisiae deletion strains, locus YKL068W, stronger effect = lower value 1.01 | S. cerevisiae deletion strains, locus YKL085W, strain MDH1 (second series), stronger effect = lower value 1.01 | S. cerevisiae deletion strains, locus YKL085W, strain MDH1, stronger effect = lower value 1.01 | S. cerevisiae deletion strains, locus YKL160W, strain elf1, stronger effect = lower value 1.01 | S. cerevisiae deletion strains, locus YKL190W, strain CNB1, stronger effect = lower value 1.02 | S. cerevisiae deletion strains, locus YKR001C, strain vps1, stronger effect = lower value 0.998 | S. cerevisiae deletion strains, locus YKR026C, strain gcn3, stronger effect = lower value 0.986 | S. cerevisiae deletion strains, locus YKR091W, strain srl3, stronger effect = lower value 0.994 | S. cerevisiae deletion strains, locus YLL001W, strain dnm1, stronger effect = lower value 0.989 | S. cerevisiae deletion strains, locus YLL026W, stronger effect = lower value 0.99 | S. cerevisiae deletion strains, locus YLL041C, strain sdh2, stronger effect = lower value 0.982 | S. cerevisiae deletion strains, locus YLR027C, strain aat2, stronger effect = lower value 0.984 | S. cerevisiae deletion strains, locus YLR039C, strain RIC1, stronger effect = lower value 1.09 | S. cerevisiae deletion strains, locus YLR058C, strain SHM2, stronger effect = lower value 1.02 | S. cerevisiae deletion strains, locus YLR102C, strain apc9, stronger effect = lower value 1.01 | S. cerevisiae deletion strains, locus YLR113W, strain HOG1, stronger effect = lower value 1.02 | S. cerevisiae deletion strains, locus YLR221C, strain rsa3, stronger effect = lower value 0.963 | S. cerevisiae deletion strains, locus YLR258W, strain gsy2, stronger effect = lower value 1 | S. cerevisiae deletion strains, locus YLR262C, strain YPT6 (second series), stronger effect = lower value 1.01 | S. cerevisiae deletion strains, locus YLR262C, strain YPT6, stronger effect = lower value 1.1 | S. cerevisiae deletion strains, locus YLR268W, strain sec22, stronger effect = lower value 1.01 | S. cerevisiae deletion strains, locus YLR320W, strain mms22, stronger effect = lower value 0.947 | S. cerevisiae deletion strains, locus YLR330W, strain CHS5, stronger effect = lower value 1.01 | S. cerevisiae deletion strains, locus YLR342W, strain FKS1 (second series), stronger effect = lower value 1 | S. cerevisiae deletion strains, locus YLR342W, strain FKS1, stronger effect = lower value 0.999 | S. cerevisiae deletion strains, locus YLR357W, strain rsc2, stronger effect = lower value 0.994 | S. cerevisiae deletion strains, locus YLR370C, strain arc18, stronger effect = lower value 1.01 | S. cerevisiae deletion strains, locus YLR371W, strain rom2, stronger effect = lower value 1.03 | S. cerevisiae deletion strains, locus YLR384C, strain iki3, stronger effect = lower value 0.99 | S. cerevisiae deletion strains, locus YLR418C, strain cdc73, stronger effect = lower value 1.03 | S. cerevisiae deletion strains, locus YML016C, strain PPZ1, stronger effect = lower value 1.01 | S. cerevisiae deletion strains, locus YML032C, strain rad52, stronger effect = lower value 1.01 | S. cerevisiae deletion strains, locus YML120C, strain ndi1, stronger effect = lower value 1 | S. cerevisiae deletion strains, locus YML124C, strain tub3, stronger effect = lower value 1.02 | S. cerevisiae deletion strains, locus YMR058W, strain fet3, stronger effect = lower value 0.979 | S. cerevisiae deletion strains, locus YMR078C, strain ctf18, stronger effect = lower value 1.02 | S. cerevisiae deletion strains, locus YMR125W, strain sto1, stronger effect = lower value 1.01 | S. cerevisiae deletion strains, locus YMR129W, stronger effect = lower value 0.99 | S. cerevisiae deletion strains, locus YMR205C, strain PFK2, stronger effect = lower value 1.01 | S. cerevisiae deletion strains, locus YMR223W, strain ubp8, stronger effect = lower value 1.01 | S. cerevisiae deletion strains, locus YMR231W, strain pep5, stronger effect = lower value 0.976 | S. cerevisiae deletion strains, locus YMR263W, strain SAP30, stronger effect = lower value 1.01 | S. cerevisiae deletion strains, locus YMR307W, strain GAS1, stronger effect = lower value 0.999 | S. cerevisiae deletion strains, locus YNL067W, strain RPL9B, stronger effect = lower value 0.998 | S. cerevisiae deletion strains, locus YNL071W, strain lat1, stronger effect = lower value 1 | S. cerevisiae deletion strains, locus YNL128W, strain TEP1, stronger effect = lower value 1.01 | S. cerevisiae deletion strains, locus YNL153C, strain GIM3, stronger effect = lower value 0.994 | S. cerevisiae deletion strains, locus YNL175C, strain NOP13, stronger effect = lower value 0.99 | S. cerevisiae deletion strains, locus YNL183C, strain NPR1, stronger effect = lower value 0.954 | S. cerevisiae deletion strains, locus YNL197C, strain WHI3, stronger effect = lower value 1.01 | S. cerevisiae deletion strains, locus YNL209W, strain ssb2, stronger effect = lower value 1.01 | S. cerevisiae deletion strains, locus YNL224C, strain SQS1, stronger effect = lower value 0.995 | S. cerevisiae deletion strains, locus YNL233W, strain BNI4, stronger effect = lower value 0.999 | S. cerevisiae deletion strains, locus YNL250W, strain rad50, stronger effect = lower value 1.03 | S. cerevisiae deletion strains, locus YNL271C, strain bni1, stronger effect = lower value 1.02 | S. cerevisiae deletion strains, locus YNL298W, strain CLA4, stronger effect = lower value 1.02 | S. cerevisiae deletion strains, locus YNL307C, strain MCK1, stronger effect = lower value 1.02 | S. cerevisiae deletion strains, locus YNL322C, strain KRE1 (second series), stronger effect = lower value 1.01 | S. cerevisiae deletion strains, locus YNL322C, strain KRE1, stronger effect = lower value 1.01 | S. cerevisiae deletion strains, locus YNR049C, strain mso1, stronger effect = lower value 0.975 | S. cerevisiae deletion strains, locus YNR052C, strain pop2, stronger effect = lower value 1 | S. cerevisiae deletion strains, locus YOL006C, strain TOP1, stronger effect = lower value 1.05 | S. cerevisiae deletion strains, locus YOL012C, strain htz1 0.82 | S. cerevisiae deletion strains, locus YOL147C, strain pex11, stronger effect = lower value 1.01 | S. cerevisiae deletion strains, locus YOR001W, strain rrp6, stronger effect = lower value 0.925 | S. cerevisiae deletion strains, locus YOR061W, strain CKA2, stronger effect = lower value 1.02 | S. cerevisiae deletion strains, locus YOR069W, strain VPS5, stronger effect = lower value 1.01 | S. cerevisiae deletion strains, locus YOR070C, strain gyp1, stronger effect = lower value 0.975 | S. cerevisiae deletion strains, locus YOR080W, strain dia2, stronger effect = lower value 0.969 | S. cerevisiae deletion strains, locus YOR083W, strain WHI5 (second series), stronger effect = lower value 0.962 | S. cerevisiae deletion strains, locus YOR083W, strain WHI5, stronger effect = lower value 0.994 | S. cerevisiae deletion strains, locus YOR106W, strain vam3, stronger effect = lower value 0.997 | S. cerevisiae deletion strains, locus YOR136W, strain idh2, stronger effect = lower value 1.02 | S. cerevisiae deletion strains, locus YOR144C, strain elg1, stronger effect = lower value 1.02 | S. cerevisiae deletion strains, locus YOR184W, strain ser1, stronger effect = lower value 1.04 | S. cerevisiae deletion strains, locus YOR231W, strain MKK1, stronger effect = lower value 0.985 | S. cerevisiae deletion strains, locus YOR265W, strain rbl2, stronger effect = lower value 0.99 | S. cerevisiae deletion strains, locus YOR270C, strain vph1, stronger effect = lower value 0.888 | S. cerevisiae deletion strains, locus YOR290C, strain snf2, stronger effect = lower value 0.971 | S. cerevisiae deletion strains, locus YOR316C, strain cot1, stronger effect = lower value 1.02 | S. cerevisiae deletion strains, locus YPL051W, strain arl3, stronger effect = lower value 0.951 | S. cerevisiae deletion strains, locus YPL055C, strain LGE1, stronger effect = lower value 1.02 and 0.992 | S. cerevisiae deletion strains, locus YPL078C, strain atp4, stronger effect = lower value 1.02 | S. cerevisiae deletion strains, locus YPL106C, strain sse1, stronger effect = lower value 0.982 | S. cerevisiae deletion strains, locus YPL240C, strain hsp82, stronger effect = lower value 0.987 | S. cerevisiae deletion strains, locus YPL241C, strain CIN2, stronger effect = lower value 1.01 | S. cerevisiae deletion strains, locus YPL256C, strain CLN2, stronger effect = lower value 0.995 | S. cerevisiae deletion strains, locus YPR119W, strain clb2, stronger effect = lower value 1.01 | S. cerevisiae deletion strains, locus YPR141C, strain kar3, stronger effect = lower value 1.01 | S. cerevisiae deletion strains, locus YPR163C, strain tif3, stronger effect = lower value 1.01 | S. cerevisiae deletion strains, locus YPR167C, strain met16, stronger effect = lower value 1.02 | S. cerevisiae deletion strains, strain wtn01, stronger effect = lower value 1.02 | S. cerevisiae strains, strain wild type, stronger effect = lower value 1.02
active: S. cerevisiae deletion strains, locus YNL248C, strain rpa49, stronger effect = lower value 0.84

— PubChem BioAssay AID1159580 (chemical genetic matrix, 2015)
